Results: PubChem BioAssay
Active and inactive are the calls of the source.

Assays:
[1] = E. coli DRC41 culture turbidity changes, primary screen, E. coli filamentation inducer project, strain DRC41, OD650, 48 h (AID 1152);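 note: E. coli MC1000 strain DRC41 lacking acrAB efflux pump and sulA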; conditions: E. coli DRC41 (acrAB sulA), higher = more signal, called active from +8 up or from −8 down
[2] = small-molecule binders of probe aLefty1, primary screen, biochemical, small-molecule microarray, 635/667 nm fluorescence (AID 1153); conditions: higher = more signal;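 note: score merges spot fluorescence with signal-to-noise ratio from the scanned slide images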
[3] = PSAC antagonists in infected red cells, primary screen, cell-based, P. falciparum Indochina, OD700, 1 h (AID 1154); conditions: P. falciparum Indochina infected RBC osmotic lysis, higher = more signal, called active from +8 up or from −8 down
[4] = PSAC antagonists in infected red cells, primary screen, cell-based, P. falciparum Indochina, OD700, 2 h (AID 1155);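 note: lysis reports solute entry through the parasite surface anion channel PSAC; channel blockers reduce lysis of infected cells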; conditions: P. falciparum Indochina infected erythrocytes, osmotic lysis OD700; higher = more signal, called active from +8 up or from −8 down
[5] = osmotic lysis modulators in infected erythrocytes, primary screen, PSAC antagonist project, cell-based, P. falciparum Indochina, OD700, 3 h (AID 1156); conditions: higher = more signal, called active from +8 up or from −8 down
[6] = PSAC antagonists in infected red cells, primary screen, cell-based, P. falciparum Indochina, OD700, 18 h (AID 1157); conditions: P. falciparum Indochina infected erythrocytes, osmotic lysis OD700, 18 h; higher = more signal, called active from +8 up or from −8 down
[7] = modulators of S6 phosphorylation in cells, primary screen, cell-based, A549, cytoblot, luminescence, serum-stimulated (AID 1158); conditions: A549 phospho-S6 cytoblot, 5 h, higher = more signal;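 note: serum-stimulated A549 lung adenocarcinoma cells; signal is phosphorylated S6 detected by cytoblot immunostaining with HRP secondary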
[8] = target: NADPH oxidase 2 (Homo sapiens) (UniProt P04839); assay: NOX2-dependent H2O2 signal modulators, primary screen, NOX inhibitor project, cell-based, HEK293-NOX2, PMA-stimulated, Amplex Red fluorescence (AID 1159); conditions: 45 min, higher = more signal, called active from +8 up or from −8 down; note: test concentration not given here
[9] = target: NADPH oxidase 4 (Homo sapiens) (UniProt Q9NPH5); assay: NOX4-dependent H2O2 signal modulators, primary screen, NOX inhibitor project, cell-based, HEK293-NOX4, tetracycline-induced, Amplex Red fluorescence (AID 1160); conditions: 45 min, higher = more signal, called active from +8 up or from −8 down
[10] = target: NADPH oxidase 5 (Homo sapiens) (UniProt Q96PH1); assay: NOX5-dependent H2O2 signal modulators, primary screen, NOX inhibitor project, cell-based, HEK293-NOX5, Amplex Red fluorescence (AID 1161); conditions: HEK293-NOX5, ionomycin, 45 min, higher = more signal
Sequence of NADPH oxidase 5 (Homo sapiens) (Q96PH1 whole entry, looked up): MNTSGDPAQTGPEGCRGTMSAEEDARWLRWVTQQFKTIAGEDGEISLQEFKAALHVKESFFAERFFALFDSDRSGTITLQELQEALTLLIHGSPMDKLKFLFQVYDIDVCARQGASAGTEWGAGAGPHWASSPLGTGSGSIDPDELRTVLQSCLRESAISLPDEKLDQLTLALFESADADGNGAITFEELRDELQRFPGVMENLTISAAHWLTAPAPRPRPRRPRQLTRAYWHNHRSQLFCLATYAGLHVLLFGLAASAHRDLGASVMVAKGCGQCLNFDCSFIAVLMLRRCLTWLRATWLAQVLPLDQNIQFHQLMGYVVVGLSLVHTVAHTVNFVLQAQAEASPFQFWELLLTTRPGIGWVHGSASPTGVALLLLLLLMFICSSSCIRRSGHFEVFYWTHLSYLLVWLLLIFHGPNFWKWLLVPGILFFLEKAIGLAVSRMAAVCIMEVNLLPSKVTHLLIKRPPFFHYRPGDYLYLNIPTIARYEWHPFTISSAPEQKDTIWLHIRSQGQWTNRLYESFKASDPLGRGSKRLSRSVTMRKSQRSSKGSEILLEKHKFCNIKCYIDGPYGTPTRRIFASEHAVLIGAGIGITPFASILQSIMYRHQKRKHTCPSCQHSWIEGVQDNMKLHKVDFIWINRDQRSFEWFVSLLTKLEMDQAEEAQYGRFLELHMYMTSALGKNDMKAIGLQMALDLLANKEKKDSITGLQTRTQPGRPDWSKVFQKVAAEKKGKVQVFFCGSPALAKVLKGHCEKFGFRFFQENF

Sequence of NADPH oxidase 2 (Homo sapiens) (P04839 whole entry, looked up): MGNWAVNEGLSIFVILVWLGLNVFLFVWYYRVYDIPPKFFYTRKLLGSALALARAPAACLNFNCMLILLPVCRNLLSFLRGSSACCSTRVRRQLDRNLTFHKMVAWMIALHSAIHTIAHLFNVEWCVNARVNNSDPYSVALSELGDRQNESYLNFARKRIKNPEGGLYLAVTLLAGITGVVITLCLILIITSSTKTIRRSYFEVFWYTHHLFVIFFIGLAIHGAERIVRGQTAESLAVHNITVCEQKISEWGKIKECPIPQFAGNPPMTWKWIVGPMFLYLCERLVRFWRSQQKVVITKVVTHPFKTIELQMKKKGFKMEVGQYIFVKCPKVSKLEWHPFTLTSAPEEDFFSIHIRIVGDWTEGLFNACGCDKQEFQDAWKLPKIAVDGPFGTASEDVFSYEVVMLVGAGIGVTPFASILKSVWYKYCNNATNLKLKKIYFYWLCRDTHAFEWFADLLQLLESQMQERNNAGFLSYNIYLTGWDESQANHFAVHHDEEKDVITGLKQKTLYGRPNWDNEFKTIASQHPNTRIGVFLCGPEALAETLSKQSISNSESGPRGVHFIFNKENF
Sequence of NADPH oxidase 4 (Homo sapiens) (Q9NPH5 whole entry, looked up): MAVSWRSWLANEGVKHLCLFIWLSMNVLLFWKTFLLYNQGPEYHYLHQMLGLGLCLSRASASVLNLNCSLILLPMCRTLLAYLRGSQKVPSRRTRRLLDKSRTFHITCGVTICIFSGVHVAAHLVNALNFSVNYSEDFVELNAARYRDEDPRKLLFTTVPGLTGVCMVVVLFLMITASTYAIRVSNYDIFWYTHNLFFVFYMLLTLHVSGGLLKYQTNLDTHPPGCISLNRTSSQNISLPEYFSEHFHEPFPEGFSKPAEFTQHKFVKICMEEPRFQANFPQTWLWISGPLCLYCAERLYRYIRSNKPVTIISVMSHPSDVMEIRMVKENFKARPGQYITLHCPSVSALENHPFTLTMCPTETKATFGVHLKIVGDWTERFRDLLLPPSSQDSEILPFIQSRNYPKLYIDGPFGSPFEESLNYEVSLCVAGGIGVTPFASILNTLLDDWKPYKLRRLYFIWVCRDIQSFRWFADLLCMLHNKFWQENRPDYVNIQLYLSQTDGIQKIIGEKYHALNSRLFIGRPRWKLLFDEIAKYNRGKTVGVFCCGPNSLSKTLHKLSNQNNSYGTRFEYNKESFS

Compound	z-score [1]	composite z-score [2]	z-score [3]	z-score [4]	z-score [5]	z-score [6]	z-score [7]	z-score [8]	z-score [9]	z-score [10]
O=C(CS)NCCCCCCNC(=O)[C@H]1C[C@H]2C(=O)N[C@@H](Cc3ccccc3)C(=O)N2[C@H]1c1cccc(OCCO)c1	-0.405 (inactive)	0.269	6 (inactive)	0.988 (inactive)	-0.228 (inactive)	0.351 (inactive)	0.882	1.76 (inactive)	0.441 (inactive)	-0.135
CN(C)CCCNC(=O)[C@@H]1c2ccccc2C(=O)N(Cc2ccc(OC(F)(F)F)cc2)[C@H]1c1ccc(CO)cc1	0.532 (inactive)	0.197	2.04 (inactive)	0.81 (inactive)	3 (inactive)	0.891 (inactive)	0.0342	0.799 (inactive)	0.237 (inactive)	1.44
CC(C)OC(=O)CC(=O)CC(O)c1cccc(C#N)c1 (stereo not given)	1.27 (inactive)	0.273	1.65 (inactive)	-0.261 (inactive)	-1.36 (inactive)	-1.2 (inactive)	1.29	0.247 (inactive)	0.89 (inactive)	-0.0191
C=C[C@H](COC(C)=O)NS(=O)(=O)c1ccc(Br)cc1	0.348 (inactive)	0.0056	0.174 (inactive)	-0.191 (inactive)	-0.3 (inactive)	0.252 (inactive)	0.16	1.96 (inactive)	-0.0653 (inactive)	0.0573
O=C1O[C@@H](c2ccccc2)[C@@H](c2ccccc2)N2[C@@H](c3ccc(O)cc3)[C@]3(C(=O)Nc4ccc(C#CCCO)cc43)[C@@H](C(=O)Nc3nc4ccccc4s3)[C@H]12	0.341 (inactive)	0.139	1.35 (inactive)	1.19 (inactive)	-0.743 (inactive)	1.63 (inactive)	-0.435	1.1 (inactive)	0.604 (inactive)	-0.073
Cc1ccc(F)cc1S(=O)(=O)N[C@@H]1CCN(Cc2ccc(Oc3ccccc3)cc2)C1	-12.2 (active)	0.266	7.61 (inactive)	1.9 (inactive)	0.701 (inactive)	1.19 (inactive)	-0.766	-0.615 (inactive)	-1.08 (inactive)	-1.67
O=C1NC(=O)C2C1C=CC(C(O)c1cc(C(F)(F)F)cc(C(F)(F)F)c1)N2Nc1ccc(Cl)cc1Cl (stereo not given)	-2.29 (inactive)	0.546	0.321 (inactive)	0.168 (inactive)	-1.6 (inactive)	0.998 (inactive)	-1.41	0.128 (inactive)	-5.87 (inactive)	-2.22
COC(=O)C(CC#Cc1ccc2c(c1)[C@]1(C(=O)N2)[C@H](C(=O)O)[C@H]2C(=O)O[C@H](c3ccccc3)[C@H](c3ccccc3)N2[C@@H]1c1ccccc1OCCO)C(=O)OC	-1.21 (inactive)	0.658	4.19 (inactive)	0.487 (inactive)	-5.95 (inactive)	-0.008 (inactive)	0.029	1.37 (inactive)	-1.33 (inactive)	1.19
CN1C(=O)C2C=CC(C(O)Cc3ccccc3)N(N(c3ccccc3)c3ccccc3)C2C1=O (stereo not given)	-1.29 (inactive)	0.137	1.15 (inactive)	1.09 (inactive)	0.449 (inactive)	0.679 (inactive)	-1.07	-0.0622 (inactive)	-0.198 (inactive)	0.158
COC(=O)[C@@]1(Cc2ccccc2)[C@H]2c3cc(C(=O)N4CCCC4)n(Cc4ccsc4Br)c3C[C@H]2CN1C(=O)c1ccccc1	-1.82 (inactive)	0.451	7 (inactive)	1.07 (inactive)	1.04 (inactive)	1.03 (inactive)	-0.215	0.0188 (inactive)	0.707 (inactive)	-2.92
CCOC(=O)[C@H]1C/C=C/C[C@H](C(=O)OCC)C(=O)O[C@H]2[C@@H](OC)O[C@H](CO)[C@@H](OC(=O)Nc3ccc(OC)cc3)[C@@H]2OC1=O	1.04 (inactive)	0.104	0.736 (inactive)	-0.0928 (inactive)	-0.0986 (inactive)	0.385 (inactive)	-0.0056	-2.43 (inactive)	-1.29 (inactive)	-1.99
COCCCNC(=O)[C@]1(Cc2ccccc2CN=[N+]=[N-])N=C(c2ccc(OCCCO)cc2)O[C@@H]1c1ccccc1	0.65 (inactive)	-0.184	26.2 (active)	15.5 (active)	1.28 (inactive)	0.178 (inactive)	1.64	-1.94 (inactive)	-0.52 (inactive)	-1.46
O=c1cccc(-c2cccc(Cl)c2)o1	0.457 (inactive)	-0.0057	25.8 (active)	10.2 (active)	-0.51 (inactive)	1.27 (inactive)	-0.717	-0.16 (inactive)	-1.92 (inactive)	-0.541
O=C1C[C@]2(c3ccc([N+](=O)[O-])cc3)C(=O)N(Cc3ccccc3)c3cc(CO)ccc3[C@H]2N1CC12CC3CC(CC(C3)C1)C2	-0.06 (inactive)	-0.678	0.556 (inactive)	0.37 (inactive)	-0.401 (inactive)	0.23 (inactive)	-0.218	0.135 (inactive)	0.256 (inactive)	0.664
CCOC(=O)C[C@H]1[C@H](OC(=O)c2ccc(C(=O)c3ccccc3)cc2)[C@@H](NC(=O)c2ccc3ccccc3c2)c2cc(OCCCO)ccc2N1C(=O)c1ccccc1	-0.558 (inactive)	-0.0134	0.137 (inactive)	-0.0012 (inactive)	-0.97 (inactive)	0.189 (inactive)	-0.357	0.311 (inactive)	0.945 (inactive)	1.06
COCCOC(=O)N1C(=O)[C@@]2(c3cc(C#Cc4ccc(OC)cc4)ccc31)[C@H](C(=O)NC[C@H](O)c1ccccc1)[C@H]1C(=O)O[C@H](c3ccccc3)[C@H](c3ccccc3)N1[C@@H]2c1ccc(O)cc1	-0.16 (inactive)	0.289	1.48 (inactive)	0.702 (inactive)	-0.784 (inactive)	0.704 (inactive)	0.236	1.04 (inactive)	0.0374 (inactive)	0.00809
COC(=O)[C@@]1(Cc2ccc(OC)cc2)[C@H]2c3cc(C(=O)N4CCCC4)n(CCc4cc5ccccc5[nH]4)c3C[C@H]2CN1C(=O)c1ccccc1	-1.31 (inactive)	0.712	4.17 (inactive)	0.852 (inactive)	1.45 (inactive)	1.11 (inactive)	-0.231	0.00439 (inactive)	0.319 (inactive)	-3.28
CCCCN1CC=CC23O[C@@H]4/C=C\CCC(C)OC(=O)C4[C@H]2C(=O)N(CCCCCCO)[C@@H]3C1=O (stereo not given in full)	0.622 (inactive)	-0.145	0.548 (inactive)	0.31 (inactive)	0.573 (inactive)	0.454 (inactive)	1.81	1.2 (inactive)	0.112 (inactive)	2.3
O=C1NC(=O)C2C1C=CC(C(O)c1c(F)cccc1Cl)N2Nc1ccccn1 (stereo not given)	-0.805 (inactive)	0.245	-0.0298 (inactive)	0.653 (inactive)	-0.254 (inactive)	0.828 (inactive)	-1.1	-1.84 (inactive)	-3 (inactive)	-2.23
COc1cc2c(cc1OC)CN(C(=O)[C@@H]1[C@H]3C(=O)O[C@H](c4ccccc4)[C@H](c4ccccc4)N3[C@H](c3ccccc3OCCO)[C@@]13C(=O)Nc1ccc(C#CC4(O)CCCCCC4)cc13)CC2	2.01 (inactive)	-0.2	3.46 (inactive)	2.47 (inactive)	1.26 (inactive)	2.21 (inactive)	0.454	1.73 (inactive)	0.934 (inactive)	2.25
O=C1c2ccccc2[C@](Cc2ccccc2I)(C(=O)NCCN2CCOCC2)[C@H](c2ccc(CO)cc2)N1Cc1ccccc1	-0.381 (inactive)	0.641	4.18 (inactive)	0.815 (inactive)	-0.188 (inactive)	0.352 (inactive)	-0.0041	0.744 (inactive)	0.91 (inactive)	0.665
CN(C)C(=O)[C@]1(CCC(=O)OC(C)(C)C)N=C(c2ccc(OCCCO)cc2)O[C@@H]1c1ccccc1	0.94 (inactive)	0.217	22.5 (active)	6.32 (inactive)	-0.0962 (inactive)	0.84 (inactive)	-0.408	1.24 (inactive)	0.419 (inactive)	-0.229
CC(C)N1C(=O)[C@@]2(c3ccc([N+](=O)[O-])cc3)CC(=O)N(C3CCCCC3)[C@@H]2c2ccc(CO)cc21	0.0586 (inactive)	-0.672	-0.716 (inactive)	-0.465 (inactive)	-0.393 (inactive)	-0.334 (inactive)	0.254	-0.898 (inactive)	-0.363 (inactive)	-0.316
CC=CC(O)C1C=CC2C(=O)N(C)C(=O)C2N1Nc1ccc([N+](=O)[O-])cc1[N+](=O)[O-] (stereo not given)	-1.33 (inactive)	-0.094	1.67 (inactive)	0.917 (inactive)	0.566 (inactive)	1.1 (inactive)	-0.711	-0.379 (inactive)	-1.05 (inactive)	-1.09
C=CCN1C(=O)[C@@]2(CCC(=O)OC(C)(C)C)N=C(c3ccc(OCCCO)cc3)O[C@H]2c2ccccc21	0.46 (inactive)	0.466	36.7 (active)	36.3 (active)	3.79 (inactive)	13.2 (active)	0.0444	-2.82 (inactive)	0.413 (inactive)	-0.917
COC(=O)[C@@]1(Cc2ccccc2)[C@H]2c3cc(C(=O)N4CCCC4)n(Cc4cc(F)cc5c4OCOC5)c3C[C@H]2CN1C(=O)c1ccccc1	-1.14 (inactive)	0.0752	2.98 (inactive)	0.589 (inactive)	0.804 (inactive)	0.715 (inactive)	-0.163	0.768 (inactive)	0.0378 (inactive)	-0.652
